Test results published in ChEMBL document CHEMBL4513216, “Probing the Open Global Health Chemical Diversity Library for Multistage-Active Starting Points for Next-Generation Antimalarials” (ACS Infect Dis, 2020).
About 8,600 (12%) of roughly 69,000 compounds showed an effect of 50% or more. This excerpt belongs to a sample that is enriched for strong results.

These compounds were tested on Plasmodium berghei (assay: Screen against P. berghei liver stage (PbLuc), transformed with Luciferase, at 10uM). Conditions: tested at 10 uM.
Type: functional, HepG2
`CCNC(=O)c1cccc(CNC(=O)c2cnc(C(C)(C)C)s2)c1` was tested, and the INHIBITION was -6.94%.
`Cc1noc(C)c1CN1C[C@H](OCC(=O)N(C)C)[C@H]2OCCC[C@H]21` showed an INHIBITION of 10.5%.
`CC(C)(C)CN(CCC#N)C(=O)c1cccc(CC#N)c1` gave an INHIBITION of 80%.
`Cc1cc(C2CCCN2C(=O)CN(C)Cc2ccccc2)no1` (centres undefined) was tested, and the INHIBITION was 58.7%.
With `COc1cccc(CN2CCC3(CCN(C(=O)C4CC=CC4)CC3)C2)c1` the INHIBITION was 21.3%.
In the case of `c1ccc(CCN2CCN(c3ncnc4[nH]ccc34)CC2)cc1`, the INHIBITION is reported as 33%.
Compound `CN(C)C(=O)COC1COC2(CCN(CC3CC3)CC2)C1` (centres undefined) has an INHIBITION of 37.6%.
With `Cc1cccc(NC2CCN(C(=O)Nc3ccncc3)CC2)n1` the INHIBITION was 16.8%.
`COCCCN(CCOC)C(=O)Nc1ccc(C)cc1C` gave an INHIBITION of 7.9%.
`CNC(=O)c1ccc(C2CN(C(=O)c3cncs3)CCO2)nc1` (centres undefined) showed an INHIBITION of 50%.
`O=C(O)C(c1ccc(Cl)c(F)c1)N1CCN(Cc2ccccn2)CC1` (centres undefined) gave an INHIBITION of 52.1%.
For `Cc1ccc(-c2ccnc(NCC(O)c3ccc(O)cc3)n2)c(C)n1` (centres undefined), the INHIBITION was 37.8%.
`Nc1ncccc1C(=O)NCc1cccc(Br)c1` was tested, and the INHIBITION was 68.9%.
With `Cc1ncc(C(=O)NCCNC(=O)c2ccccc2)s1` the INHIBITION was 0.411%.
Compound `CCOC(C)c1nccn1CC(=O)Nc1cc(C)on1` (centres undefined) has an INHIBITION of 15.4%.
Compound `CCN1CC2(CC1=O)CN(Cc1cnn(C)c1)CCN(C(=O)N(C)C)C2` (centres undefined) has an INHIBITION of 20.9%.
`COc1cc(NCc2ccccc2-n2cncn2)nc(N)n1` was tested, and the INHIBITION was -2.43%.
Compound `CC1CCCN(c2ccccc2OCC(=O)NC2CC2)C1` (centres undefined) has an INHIBITION of 42.6%.
Work on `CCOc1ccnc(N2CCN(C(=O)c3ccc(OC)cc3)CC2)n1` yielded an INHIBITION of 31.9%.
`CC1=C(C#N)C(=O)N(C)C(=O)/C1=C\C1=Cc2ccccc2OC1` gave an INHIBITION of 92.5%.
In the case of `CCOCC1CN(C(=O)Cc2ccccn2)Cc2c1cnn2C` (centres undefined), the INHIBITION is reported as 26.4%.
Compound `Cc1ccc(C2CCCCCN2C(=O)Nc2cn[nH]c2)o1` (centres undefined) has an INHIBITION of -22.05%.
`O=C(CCNc1ccccc1)NC1CCN(C(=O)C2CCCCC2)CC1` showed an INHIBITION of 27.6%.
In the case of `O=C(CCC(=O)Nc1nnc(C2CCCCC2)s1)NCC1CCCO1` (centres undefined), the INHIBITION is reported as 18.4%.
`COCCCC(=O)Nc1cccnc1N1CCCCC1` showed an INHIBITION of 35.1%.
`O=C(CC1CCC2(CC1)CCN(Cc1cccnc1)CC2)N1CC=CC1` showed an INHIBITION of -4.32%.
Compound `CCc1nc(C2CCCN2C(=O)CCc2nc(C(C)(C)C)no2)no1` (centres undefined) has an INHIBITION of 40.2%.
In the case of `CC1COCCN1Cc1nc(Cc2ccccc2)no1` (centres undefined), the INHIBITION is reported as 54.4%.
`Cc1nccc(NCc2cc3n(n2)CCCN(S(C)(=O)=O)C3)n1` showed an INHIBITION of 24.9%.
`Cc1ccc(CN2C[C@H]3CN(Cc4ccccc4Cl)CCN3C2=O)cc1` gave an INHIBITION of -45.5%.
Work on `CCc1n[nH]c(C2CN(C(=O)c3cc4c(s3)CCC4)CCO2)n1` (centres undefined) yielded an INHIBITION of -7.31%.
In the case of `CC(=O)N(C)Cc1ncn2c1CN(C(=O)CC1CC1)CCC2`, the INHIBITION is reported as -31.2%.
Compound `CN(CC1(O)CCCC1)C(=O)c1cccc(Nc2cnccn2)c1` has an INHIBITION of 22%.
Work on `Cc1c[nH]c(CN2CCCCC2CCN(C)C)c(C)c1=O` (centres undefined) yielded an INHIBITION of 38.8%.
Compound `O=C(CNc1ccc(OC2CCOC2)cc1)NCc1ccc(F)cc1` (centres undefined) has an INHIBITION of -68.6%.
Work on `CN1CCN(CCCNCc2cc(O)c3cc(F)ccc3n2)CC1` yielded an INHIBITION of 65.6%.
`O=c1cc(N2CCCCC2)cnn1Cc1noc(C2CCCO2)n1` (centres undefined) showed an INHIBITION of -27.1%.
Work on `Cc1cnn(CC2CCCCN2C(=O)Cc2ccc(C#N)cc2)c1` (centres undefined) yielded an INHIBITION of 2.97%.
In the case of `CCc1ncc(C(=O)NC(C)(C)C(=O)OC)s1`, the INHIBITION is reported as 40.6%.
In the case of `COc1ccc(CN2CC[C@H]3[C@H]2CC(=O)N3Cc2cccc(C)n2)cc1`, the INHIBITION is reported as -31.9%.
Work on `COc1ccc(-c2nnc(CN3CCCC3Cn3cncn3)o2)cc1` (centres undefined) yielded an INHIBITION of 45.1%.
Compound `COc1c(C(=O)NCC2CCCO2)nnn1Cc1ccccc1` (centres undefined) has an INHIBITION of -14.7%.
`O=C(c1cnccn1)N1CCN2C[C@H](Oc3cccc(F)c3)C[C@H]2C1` gave an INHIBITION of 47.5%.
Compound `C[C@H](O)CNc1cc(-c2cn[nH]c2)ncn1` has an INHIBITION of 24.8%.
`O=C(NCc1cccnc1N1CCCCC1)c1ccc2[nH]nnc2c1` was tested, and the INHIBITION was 17.5%.
`Cc1nc(-c2ccsc2)ccc1C(=O)NCCN1CCOCC1` gave an INHIBITION of 48.1%.
`CNC(=O)C(C)S(=O)(=O)Cc1csc(-c2cccs2)n1` (centres undefined) was tested, and the INHIBITION was 30.1%.
For `Cc1nccn1C1CCCN(C(=O)c2cc(O)nc3ccccc23)C1` (centres undefined), the INHIBITION was 52.7%.
In the case of `CCOCC1CN(C(=O)c2ccoc2C)Cc2cnn(C)c21` (centres undefined), the INHIBITION is reported as 23.3%.
With `O=C1CCCN1CC1CN(C(=O)C2CCOCC2)Cc2nccn2C1` (centres undefined) the INHIBITION was 0.542%.
Compound `CC(C)[C@H]1CN(Cc2ccccn2)C[C@@H]1NC(=O)CC1CCC1` has an INHIBITION of 41.8%.
`CC1CCCN(C(=O)c2csc(S(N)(=O)=O)c2)CC1` (centres undefined) was tested, and the INHIBITION was 11.5%.
`Cc1nc(CN2C[C@@H]3CCCO[C@@H]3[C@H](N(C)C(C)C)C2)cs1` showed an INHIBITION of 66.8%.
Work on `Cc1cc(C2CCCN2C(=O)NCc2cccnc2)on1` (centres undefined) yielded an INHIBITION of 55%.
`COc1ccc(CC(=O)NC(C)c2nc3cccnc3n2C(C)C)cc1` (centres undefined) gave an INHIBITION of 90.5%.
For `Cc1nnc2ccc(N3CCC(C(=O)Nc4nccs4)CC3)nn12`, the INHIBITION was 39.3%.
In the case of `Cc1cc(NC(=O)CNCc2csc(-c3ncccn3)n2)ccc1Cl`, the INHIBITION is reported as 18%.
Compound `Clc1cccc(N2CCC(NCc3ncc[nH]3)C2)c1` (centres undefined) has an INHIBITION of 34.1%.
`Cc1nnc(CN(CCc2ccccc2)C2CCN(C)CC2)s1` was tested, and the INHIBITION was 4.12%.
Compound `Cc1nccc(NCc2cc3n(n2)CCCN(C(=O)C2CCC2)C3)n1` has an INHIBITION of 21.1%.
Compound `COCc1ncc(CN2CCC(Oc3ccccc3OC)CC2)cn1` has an INHIBITION of -20.6%.
`NC(=O)c1ccc(CNC2CC2)cc1` showed an INHIBITION of -30.1%.
`COCc1nc(C(=O)N2CCCC(n3ccnc3C)C2)cs1` (centres undefined) showed an INHIBITION of -23.9%.
With `COc1cc(COCC2CCN(Cc3cccnc3)CC2)cc(OC)c1` the INHIBITION was 5.11%.
Compound `CCn1cc(CN2CCC(c3[nH]ncc3S(C)(=O)=O)C2)cn1` (centres undefined) has an INHIBITION of 41.2%.
For `CCN(CC)C(=O)C1CCCN(c2ncnc3oc(C)nc23)C1` (centres undefined), the INHIBITION was 3.46%.
`N#Cc1ncn(CCC(=O)Nc2ccccc2F)n1` showed an INHIBITION of -3.77%.
With `Cn1c(CN2CCOCC2)nnc1C1CCN(C(=O)C2CCCC2)CC1` the INHIBITION was 50.1%.
`COc1ccc(-c2ccccc2CCN)c(OC)c1OC` gave an INHIBITION of 50.8%.
